# Laboratory results taken from PubChem BioAssay (NCI).
# About 79,000 compounds went through this panel and 15% of them were active in at least one assay; those are over-represented in the sample as a whole. Values without a mark were called inactive. Active and inactive are the calls of the source. Rule as the data show it: active = growth inhibition above about 70%; inactive = the rest.
# Assays:
# [1] = NCI Yeast Anticancer Drug Screen. Data for the rad50 strain (AID 155);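 also: 0% = growth of vehicle-only cultures of the same strain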; conditions: S. cerevisiae rad50 strain growth inhibition; at 50.0 µM; active compounds read high
# Procedure, shortened: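 Compounds were tested on a yeast strain with an engineered DNA damage repair alteration; the reported value is growth inhibition normalised to vehicle treatment.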
# [2] = NCI Yeast Anticancer Drug Screen. Data for the mec2-1 strain (AID 157); conditions: S. cerevisiae mec2-1 strain, at 50.0 µM, active compounds read high
# Procedure, shortened: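 Readout is yeast growth inhibition, normalised to vehicle-treated controls, in the mec2-1 strain exposed to compound.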
# [3] = NCI Yeast Anticancer Drug Screen. Data for the sgs1 mgt1 strain (AID 161);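 also: 0% = growth of cultures given vehicle only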; conditions: S. cerevisiae sgs1 mgt1 strain, at 50.0 µM, active compounds read high
# Procedure, shortened: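 This yeast growth screen uses a strain with defined DNA-repair lesions; compound-treated growth is compared with vehicle-treated growth.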
# [4] = NCI Yeast Anticancer Drug Screen. Data for the cln2 rad14 strain (AID 165);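 also: 0% = growth equal to vehicle treated cultures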; conditions: S. cerevisiae cln2 rad14 strain, at 50.0 µM, active compounds read high
# Procedure, shortened: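 Relative to vehicle controls, growth inhibition of compound-treated cln2 rad14 yeast was recorded.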
# [5] = NCI Yeast Anticancer Drug Screen. Data for the bub3 strain (AID 167); conditions: S. cerevisiae bub3 mutant strain, at 50.0 µM, active compounds read high
# Procedure, shortened: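 Growth of a checkpoint-deficient yeast mutant is measured after compound exposure. Values represent inhibition relative to vehicle.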
# [6] = NCI Yeast Anticancer Drug Screen. Data for the mlh1 rad18 strain (AID 175); conditions: S. cerevisiae mlh1 rad18 strain growth inhibition; at 50.0 µM; active compounds read high
# Procedure, shortened: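 Test agents were incubated with a yeast strain of defined genotype (DNA damage repair defect). Inhibition of growth was derived by comparison with vehicle-exposed cultures.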
Compound,growth inhibition [1],growth inhibition [2],growth inhibition [3],growth inhibition [4],growth inhibition [5],growth inhibition [6]
COc1ccc(NC2=CC(=O)c3ccccc3C2=O)cc1,0.4%,5.55%,4.1%,-35%,18.2%,-7.1%
N/C(=N\O)C(=O)c1ccccc1,9.8%,-12.8%,-5.8%,-5.3%,2.35%,3.95%
CCC(COCC(CC)C(=O)O)C(=O)O (stereo unspecified),11.3%,1.1%,18.6%,19.1%,12.7%,15.2%
CC(C)(O)C(O)COc1c2c(cc3oc(=O)ccc13)OCO2 (stereo unspecified),26.3%,3.5%,18.9%,-1.35%,31.9%,25.6%
COc1ccccc1C(=O)NO,-14.1%,-27.2%,-22.9%,8.05%,-14.2%,-7.55%
Cc1[nH]c(=O)nc(N/N=C/c2ccc(O)cc2)c1C(=O)Nc1ccc(Cl)cc1,-17.6%,-16%,-20.6%,-3.15%,-12.6%,-25.9%
CC1CC(=O)N2CCCNC2=C1C#N (stereo unspecified),-0.55%,4.6%,12.8%,19.2%,3.75%,26.1%
CCCC[P+](C)(CC[P+](C)(c1ccccc1)c1ccccc1)c1ccccc1 (stereo unspecified),36.3%,80.8% (active),69%,96.5% (active),98.1% (active),37.3%
Cc1ncc(CO)c(/C=N\Nc2ccc([N+](=O)[O-])cc2[N+](=O)[O-])c1O,-21.4%,19.2%,9.7%,-17.7%,11.3%,13.9%
COc1ccc2c(c1)NC(C(C)C)=NS2(=O)=O,17.9%,15.8%,17.4%,4.95%,18.4%,25.8%
CCOC1([N+](=O)[O-])c2ccccc2-c2nc3ccccc3cc21 (stereo unspecified),96.8% (active),75.5% (active),74% (active),63.7%,78.8% (active),92.4% (active)
Cc1ncc(CSc2ccccc2N)c(CO)c1O,-10.8%,-10.1%,-22.5%,48.2%,5.5%,-4.55%
NS(=O)(=O)c1ccc(NC(=O)Nc2ccccc2F)cc1,-3.35%,-6.85%,-28.4%,-13.2%,1.15%,12.6%
Cc1ccc(C2(O)CC(c3ccc([N+](=O)[O-])o3)=NN2C(=O)COc2ccccc2Cl)cc1 (stereo unspecified),46.1%,-15.2%,-0.45%,0.15%,-1.9%,-6.45%
CCCCCCCCCCCC(=O)c1c(O)cccc1O,-10.1%,-16.1%,7.75%,16.9%,10.7%,-20.1%
CCOC(=O)C(N=Nc1ccc(S(N)(=O)=O)cc1)C(C)=O (stereo unspecified),-0.9%,-15.1%,-12.7%,-4.25%,-13.2%,16.1%
COc1cc(CCCO)ccc1O,0.85%,13.8%,0.25%,-48.1%,9.1%,-4.1%
O=[N+]([O-])c1ccc(/C=C(/c2ccc([N+](=O)[O-])o2)S(=O)(=O)C(Cl)(Cl)Cl)cc1,96.7% (active),97.2% (active),98.3% (active),97.1% (active),90.1% (active),97.8% (active)
c1scc2c1COCCOCCOCCOCCOCCOCCOC2,-21.7%,-14.8%,10.4%,5.05%,6.3%,-6.9%
C1C[O][Ge]2([O]1)[O]CC[O]2,-24.9%,-4.95%,-16.2%,17.1%,-13.2%,-5.95%
NNC(=O)N/N=C(\CBr)c1ccc(Cl)cc1,-2.35%,-0.45%,6.9%,-47.6%,3.95%,4.35%

Compound,growth inhibition [1],growth inhibition [2],growth inhibition [3],growth inhibition [4],growth inhibition [5],growth inhibition [6]
Cc1cc(N=Nc2ccc(S(=O)(=O)O)c3ccccc23)ccc1O,-33.6%,9.75%,-5.1%,-66.1%,12.9%,-5.6%
CN(C)c1ccc(N=C(C#CC#Cc2ccccc2)c2ccccc2)cc1,3.85%,-4%,7.55%,-42.4%,-19.4%,24.8%
O=C(CC1(O)CCCCC1)Nc1ccccc1,1.9%,-8.45%,-8.4%,-54.6%,4.6%,-13.1%
COc1cccc(/C=N/N(C)c2c([N+](=O)[O-])cc(C(F)(F)F)cc2[N+](=O)[O-])c1O,-1.3%,-17.3%,-16.6%,14.1%,3.7%,-5.8%
N=C1N=Nc2nc(C(C(=O)c3cccc(O)c3)c3nc4n(c3O)C(=N)N=N4)c(O)n21 (stereo unspecified),18.8%,23.9%,-8.9%,10.4%,-2.75%,28.6%
Cc1cc2nnn(-c3ncccc3[N+](=O)[O-])c2cc1C,5%,5.85%,-5.2%,17.8%,9.8%,19.4%
O=C1CSC(=S)N1c1ccccc1,2.2%,-3.8%,-3.6%,-4.75%,0.8%,2.9%
CCC1(CC)NC(=S)NC1=S,24.5%,7.4%,26.4%,10%,16.4%,20%
Cc1ccc(SCC(CF)OC(C)n2cnc3c(Cl)nc(N)nc32)cc1 (stereo unspecified),14.3%,1.05%,30.6%,39.6%,41.7%,-36.7%
N#CC12CC=C(c3ccccc3)N=C1NC(c1ccccc1)=CC2 (stereo unspecified),-25.9%,-35.5%,-31.7%,-38.4%,-1.65%,-34.1%
CC1=NC(=Cc2ccc(O)cc2)C(=O)N1n1c(-c2ccccc2)nc2ccccc2c1=O,-4.7%,-10.3%,-5.35%,2.6%,-10.8%,3.45%
CCOC(=O)c1cnc2c(ccc3ncccc32)c1Cl,-13.9%,-7.45%,15.8%,25.2%,7%,27.1%
OCCCCCOCc1ccccc1,18.9%,3.6%,42.1%,42.8%,-8.65%,23.3%
CN1CCCCCCCC(=O)C(OC(=O)c2ccc([N+](=O)[O-])cc2)CCCCCCC1 (stereo unspecified),33.5%,4.25%,27%,9.85%,1.55%,14.1%
[Cl][Co][Cl].[NH-]CCC[NH-].[NH-]CCC[NH-],1.5%,21.3%,13.3%,10.2%,-4.4%,16.7%
COc1ccc(-c2cc(O)cc(C)c2N)c(OC)c1OC,17.1%,14.6%,17.4%,7.9%,-3.45%,17.4%
CC(C)(C)C(=O)[CH-]C(=O)C(C)(C)C.CC(C)(C)C(=O)[CH-]C(=O)C(C)(C)C.CN(C)c1ccc([O-])cc1.CN(C)c1ccc([O-])cc1.[Ti+4],-20.8%,-16.5%,-12.2%,12.2%,5.4%,-11.2%
OC(c1ccccc1)C(Cc1ccccc1)N1CCCCC1 (stereo unspecified),2.4%,1.3%,23.2%,-4.45%,7.7%,5.35%
Cc1cc(C)cc(O)c1,-9.4%,-12.8%,-42%,-13.2%,-14.8%,-1.7%
Cc1ccc(OS(=O)Nc2cccc(N)c2)cc1 (stereo unspecified),-5.35%,-12.1%,-13.9%,-22.1%,-8.4%,-10.3%
